A number with no mark means an inactive call. Results filed as inconclusive are left out. Entries that show only a call come without a potency. Calls of active or inactive are those of the source. Calls follow the shape of the dose curve; as a rule, active = well fitted curve in the direction sought with a large enough effect; inconclusive = small, poorly fitted or top-dose-only effect, or another doubt; inactive = no such curve, though single readings can be large; an effect the other way counts as inactive or inconclusive.
Legend:
[1] = OV-KATE Cancer Cell Toxicity qHTS against the NCATS CANVASS Library (AID 1347345)
Method in brief: (§1)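 Per well, 1000 cells; exposure 72 h with compound at 11 final concentrations; readout CellTiter-Glo luminescence.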

[2] = HPAF-II Cancer Cell Toxicity qHTS against the NCATS CANVASS Library (AID 1347346); also: nearly all actives have a fitted effect of over 55% in size; also: potency is read from the fitted curve at half-maximal effect
Method in brief: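 Cytotoxicity in HPAF-II pancreatic cancer cells: 72 h treatment across 11 concentrations, ATP-based CellTiter-Glo luminescence endpoint.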

[3] = UWB1.289 Cancer Cell Toxicity qHTS against the NCATS CANVASS Library (AID 1347347); also: nearly all actives have a fitted effect of over 60% in size; also: potency is read from the fitted curve at half-maximal effect
Method in brief: as §1

[4] = OV-SAHO Cancer Cell Toxicity qHTS against the NCATS CANVASS Library (AID 1347348); also: nearly all actives have a fitted effect of over 55% in size; also: potency is read from the fitted curve at half-maximal effect
Method in brief: as §1

[5] = Panc-1005 Cancer Cell Toxicity qHTS against the NCATS CANVASS Library (AID 1347349); also: nearly all actives have a fitted effect of over 60% in size; also: potency is read from the fitted curve at half-maximal effect
Method in brief: as §1

[6] = SW1088 Cancer Cell Toxicity qHTS against the NCATS CANVASS Library (AID 1347350); also: nearly all actives have a fitted effect of over 75% in size; also: potency is read from the fitted curve at half-maximal effect
Method in brief: as §1

[7] = COV-362 Cancer Cell Toxicity qHTS against the NCATS CANVASS Library (AID 1347352); also: potency is read from the fitted curve at half-maximal effect
Method in brief: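 qHTS cytotoxicity: compounds tested in 11 concentrations on 1000 seeded cells per well over 72 h; bortezomib served as control; signal from CellTiter-Glo luminescence.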

[8] = A2780 Cisplatin Sensitive Ovarian Cancer Cell Toxicity qHTS against the NCATS CANVASS Library (AID 1347353); also: nearly all actives have a fitted effect of over 60% in size; also: potency is read from the fitted curve at half-maximal effect
Method in brief: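 Seventy-two-hour exposure of cisplatin-sensitive A2780 ovarian cells to an 11-concentration qHTS series; cytotoxicity is inferred from loss of ATPLite luminescence. Bortezomib titration served as positive control.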

[9] = HEK293 12hr Apoptosis Induction qHTS against the NCATS CANVASS Library (AID 1347361)
Method in brief: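 HEK293 cells (500/well, DMEM + 10% FBS) were exposed to natural products across an 11-point series for 12 hours at 37 degrees C. Caspase-3/7 activity was then measured with DEVD luciferase luminescence after 15 min at room temperature.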

[10] = KB-8-5-11 Cancer Cell Toxicity qHTS against the NCATS CANVASS Library (AID 1347364); also: nearly all actives have a fitted effect of over 75% in size; also: potency is read from the fitted curve at half-maximal effect
Method in brief: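 Natural products were titrated in 11 points onto KB-8-5-11 cells, 500 per well, and cytotoxicity was scored from CellTiter-Glo luminescence after 72 hr culture.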

[11] = target: Nuclear receptor subfamily 1 group I member 3 (Homo sapiens) (UniProt Q14994); test: qHTS for Constitutive Androstane Receptor (CAR) Antagonist screened against the NCATS CANVASS Library (AID 1347372); also: potency is read from the fitted curve at half-maximal effect
Sequence of Nuclear receptor subfamily 1 group I member 3 (Homo sapiens) (Q14994 whole entry, looked up): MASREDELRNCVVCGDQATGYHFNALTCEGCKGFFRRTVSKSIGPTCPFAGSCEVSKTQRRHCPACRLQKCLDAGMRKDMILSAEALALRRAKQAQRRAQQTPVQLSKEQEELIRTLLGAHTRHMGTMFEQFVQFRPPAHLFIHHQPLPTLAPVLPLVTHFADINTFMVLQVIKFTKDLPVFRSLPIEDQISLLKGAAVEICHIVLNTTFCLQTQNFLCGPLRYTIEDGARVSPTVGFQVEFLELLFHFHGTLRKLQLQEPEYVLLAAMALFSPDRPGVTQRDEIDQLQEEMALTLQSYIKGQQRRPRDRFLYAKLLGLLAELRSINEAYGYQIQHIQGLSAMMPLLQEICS
Method in brief: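 HepG2 cells stably carrying hCAR and CYP2B6-2.2kb luciferase reporter, 2500 cells/well, compound with 50 nM CITCO agonist for 24hr at 37C. ONE-Glo luminescence measured CAR activity; CellTiter-Fluor read viability.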

[12] = qHTS for Hypoxia signaling pathway (HIF-1) antagonists against the NCATS CANVASS Library (AID 1347374); also: nearly all actives have a fitted effect of over 60% in size; also: potency is read from the fitted curve at half-maximal effect
Method in brief: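 HRE-bla ME-180 cells (2,000/well, 0.5% dialyzed FBS) were pre-incubated 5 h, then given an 11-point compound series plus CoCl2 (60 uM solution as added) for 17 h at 37C. CCF4 β-lactamase read (ex 405, em 460/530 nm) after 2 h at RT.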

[13] = 10-beta competent E. coli microbial cell viability qHTS against the NCATS CANVASS Library (AID 1347376); also: series mostly up to about 46 µM
Method in brief: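 Cytotoxicity toward competent E. coli is scored from cellular ATP content via BacTiter-Glo luminescence following overnight compound exposure at 37C, 5% CO2.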

[14] = qHTS for Antimalaria activity screened against the NCATS CANVASS Library (AID 1347380); also: nearly all actives have a fitted effect of over 40% in size; also: potency is read from the fitted curve at half-maximal effect
Method in brief: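 Growth inhibition of asexual erythrocytic P. falciparum Dd2 was quantified by SYBR Green DNA staining. Cultures grew 72 h with compound (11-point series) in hypoxic gas at 37C; lysis and staining lasted 18 h.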

[15] = Inflammasome Signaling qHTS Counterscreen: IL-1-beta AlphaLISA counterscreen against the NCATS CANVASS Library (AID 1347381);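 also: cell-free check with purified IL-1β in medium and no THP-1 cells; series mostly up to about 57 µM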
Method in brief: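 To flag interference with the AlphaLISA read-out, a known amount of purified IL-1-beta (4 pg) replaced cell supernatant. Detection used anti-IL-1-beta acceptor beads, biotinylated antibody and streptavidin donor beads at room temperature.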

[16] = qHTS for activators of Nrf2/ARE signaling pathway screened against the NCATS CANVASS Library (AID 1347391); also: nearly all actives have a fitted effect of over 60% in size; also: potency is read from the fitted curve at half-maximal effect
Method in brief: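 Cells carrying an ARE-driven beta-lactamase reporter (HepG2 background) are dosed for 16 h, then stained with CCF4. Cell viability in the same wells is measured by CellTiter-Glo luminescence.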

[17] = DH5-alpha competent E. coli microbial cell viability qHTS against the NCATS CANVASS Library (AID 1347377); details: outcome: dose series up to 46.1 µM unless noted
Method in brief: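 Cell viability of competent DH5-alpha E. coli is scored from ATP content by luminescence. Cells sit overnight at 37C with compound across an 11-point concentration series.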

[18] = qHTS for inhibitors of ER calcium dysfunction: SERCaMP assay screened against the NCATS CANVASS Library (AID 1347393); also: nearly all actives have a fitted effect of over 40% in size; also: potency is read from the fitted curve at half-maximal effect
Method in brief: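 SH-SY5Y GLuc-SERCaMP, 1000 cells/well, 4 h attach; cpd 16 h, 37C/5% CO2; thapsigargin (added as 6x 600 nM) 4 h; coelenterazine; luminescence. Reduced reporter release = ER Ca stabilization.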

[19] = target: Luciferin 4-monooxygenase (Photinus pyralis) (UniProt P08659); test: Firefly luciferase counterscreen qHTS: Assay Interference Panel against the NCATS CANVASS Library (AID 1347363); also: series mostly up to about 57 µM
Sequence of Luciferin 4-monooxygenase (Photinus pyralis) (P08659 whole entry, looked up): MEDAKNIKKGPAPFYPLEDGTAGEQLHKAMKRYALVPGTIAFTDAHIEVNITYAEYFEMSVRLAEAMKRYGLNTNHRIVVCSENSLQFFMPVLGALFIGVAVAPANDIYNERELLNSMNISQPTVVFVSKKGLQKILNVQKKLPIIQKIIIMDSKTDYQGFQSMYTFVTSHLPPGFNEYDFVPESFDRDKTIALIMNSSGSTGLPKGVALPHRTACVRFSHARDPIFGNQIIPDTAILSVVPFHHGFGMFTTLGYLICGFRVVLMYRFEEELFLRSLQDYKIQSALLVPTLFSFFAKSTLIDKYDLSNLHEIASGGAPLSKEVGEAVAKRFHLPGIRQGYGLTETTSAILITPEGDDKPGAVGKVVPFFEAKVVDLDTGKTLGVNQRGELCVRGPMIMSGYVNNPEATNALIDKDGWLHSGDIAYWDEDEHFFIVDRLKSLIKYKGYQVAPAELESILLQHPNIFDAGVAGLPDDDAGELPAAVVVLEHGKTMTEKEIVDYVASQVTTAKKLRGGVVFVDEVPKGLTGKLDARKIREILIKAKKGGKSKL
Method in brief: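 Purified P. pyralis luciferase (0.04 ug/mL, 4x reagent) added to Tris-acetate buffer with 0.013 mM D-luciferin, 0.013 mM ATP and 13.3 mM Mg-acetate; compounds preincubated 15 min, then luminescence read after 5 min, RT.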

[20] = Cytotoxicity qHTS for assessment of Hepg2 cells membrane integrity screened against the NCATS CANVASS Library (AID 1347387)
Method in brief: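 Fluorescence proportional to lysed-cell number, from LDH leaking out of HepG2 cells exposed 5 hr at 37C to 0.59 nM - 46 uM compound (11-point qHTS), is measured after 10 min with CytoTox-ONE.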

Row | SMILES | Potency [1] | Potency [2] | Potency [3] | Potency [4] | Potency [5] | Potency [6] | Potency [7] | Potency [8] | outcome [9] | Potency [10] | Potency [11] | Potency [12] | outcome [13] | Potency [14] | outcome [15] | Potency [16] | outcome [17] | Potency [18] | Potency [19] | outcome [20]
1 | CN1CC[C@@]2([C@@]34CCN(C)[C@@H]3Nc3ccccc34)c3ccccc3N[C@@H]12 | inactive | inactive | inactive | inactive | inactive | inactive | inactive | inactive | inactive | inactive | inactive | inactive | inactive | 0.211 µM (active) | inactive | inactive |  |  |  | 
2 | CN1CC[C@]23c4ccccc4N[C@H]1[C@]21CCN(C)[C@H]3Nc2ccccc21 | inactive | inactive | inactive | inactive | inactive | inactive | inactive | inactive | inactive | inactive | inactive |  |  | inactive | inactive | inactive | inactive | inactive |  | 
3 | CCC(=O)N[C@@H](C[C@H](C)C(Cl)(Cl)Cl)C(=O)N1C(=O)C=C(OC)[C@@H]1C[C@H](C)CCl |  | 16.8 µM (active) |  |  |  | 16.8 µM (active) |  |  | inactive | inactive | 10.5 µM (active) |  |  | inactive | inactive | inactive |  |  | inactive | inactive
4 | C/C1=C/[C@@H](C)[C@H](O)[C@@H](O)/C=C/CC/C=C/C(=O)O[C@@H]1[C@H](C)C(=O)/C=C/CC1CC(=O)NC(=O)C1 |  | inactive |  |  |  | inactive |  | 13.2 µM (active) | inactive | inactive | 2.09 µM (active) | 16.7 µM (active) | inactive | inactive | inactive |  | inactive | inactive | inactive | inactive
5 | CO/C=C/C(=O)c1cc2cnc3c(N)cc(=NC(=O)C(C)C)c([nH]1)c23 |  |  |  | 0.0375 µM (active) |  |  | 0.211 µM (active) | 0.0296 µM (active) |  | 0.296 µM (active) |  | 0.0334 µM (active) | inactive | inactive | inactive | inactive | inactive | inactive |  | 
6 | C/C=C1/CN2C3CC1C1C=CC(=O)N4c5ccccc5[C@@]3(C[C@@H]2C2=C[C@H]3C5CC6N(CC[C@@]67c6ccccc6N(C2=O)[C@@H]37)C/C5=C/C)[C@H]14 (stereo partly specified) |  | 5.95 µM (active) | 9.41 µM (active) |  | 7.49 µM (active) | 13.3 µM (active) |  | 11.8 µM (active) |  | 9.35 µM (active) |  | 9.41 µM (active) | inactive | 1.06 µM (active) |  | 3.31 µM (active) | inactive | 0.216 µM (active) | inactive | inactive
7 | C[C@@]12C[C@@H](C[C@@H]3C(=O)O[C@@H](c4ccoc4)[C@H](OC(=O)c4ccccc4)[C@@H]31)OC2=O | inactive | inactive | inactive | inactive | inactive | inactive | inactive | inactive | inactive | inactive | inactive | inactive | inactive | inactive | inactive | inactive | inactive | inactive | inactive | inactive
8 | CCCc1c2c([nH]c(=O)c1C)C(=O)c1[nH]c(=O)c(C)c(CCC)c1C2=O |  |  | 7.47 µM (active) | 11.8 µM (active) | 10.6 µM (active) | 8.41 µM (active) | 7.47 µM (active) | 14.8 µM (active) | inactive | inactive |  | 9.41 µM (active) | inactive | 11.8 µM (active) | inactive |  | inactive |  | inactive | inactive
9 | O=C1CC(c2ccc(O)cc2)Oc2cc(O)cc(O)c21 (stereo unspecified) | inactive | inactive | inactive | inactive | inactive | inactive | inactive | inactive | inactive | inactive | inactive |  | inactive |  | inactive | inactive | inactive |  | inactive | 
10 | O=Cc1ccc2n1C[C@]1(OC2)O[C@H](CO)[C@@H](O)[C@@H]1O | inactive | inactive | inactive | inactive | inactive | inactive | inactive | inactive | inactive | inactive |  | inactive | inactive |  |  | inactive |  | inactive | inactive | 
11 | Cc1cc(O)cc2c1C(=O)c1c(O)cc(O)cc1C2=O | inactive | inactive | inactive | inactive | inactive | inactive | inactive | inactive | inactive | inactive | inactive | inactive | inactive |  | inactive | inactive | inactive | inactive | inactive | inactive

— PubChem BioAssay (NCATS)
